{"source": "the supplement of paper PMC6555819", "data": [{"tested_on": "RARg:RXRa (NR concentration 270 nM, RXRa partner concentration 90 nM)", "assay": "PBM binding z-score (relative to random genomic background probes); higher = stronger binding; sequences stand for … in GC…GCGATTGACAGCGTAGAATGAAGG", "how_it_was_run": "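Probes were double-stranded and carried 34-nt variable regions with direct-repeat seeds, single-nucleotide variants, half-site ablations and random human genomic background sequences, printed on custom Agilent 4×180K protein-binding microarrays. Arrays were incubated 1 h with ligand-free nuclear receptor dimers in PBS pH 7.4, 2% milk, 0.02% Triton X-100, 1 mM DTT, 0.2 mg/mL BSA and 0.4 mg/ml salmon testes DNA. Antibodies against each partner (one per run) detected binding, and scanned fluorescence was regression-normalized. Binding z-scores use the random background probes as reference.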", "values": [{"sequence": "CCTTACGGGTCACTCCAGGTTATAGCATCGGAGT", "PBM binding z-score": 4.39}, {"sequence": "TTGCCTAGGTCATGGGCCAGTATACCACGCGAAC", "PBM binding z-score": 4.39}, {"sequence": "TCTTGTAGATCAATGGTTAAGAAAGCCGAAGCCT", "PBM binding z-score": -0.0652}, {"sequence": "CCGACTGGGGCATAAGGTTACCCTAAGCCAGCCC", "PBM binding z-score": 1.27}, {"sequence": "CCTTACTGGTCACTCCAGGTTATAGCATCGGAGT", "PBM binding z-score": 0.885}, {"sequence": "ATCTCTAGGTCACCAAGTTCAGTGAATGCCGAAC", "PBM binding z-score": 5.35}, {"sequence": "AGAACGAGGGCAATGAGTTGTTAGCACGGGTGGC", "PBM binding z-score": 0.787}, {"sequence": "GCTGCTACGTCAGGTTGGTCAGCTAACGGGTACG", "PBM binding z-score": -0.503}, {"sequence": "TAGCCTAGGTCAGACCGGGCCAGTATACGCTATA", "PBM binding z-score": 2.62}, {"sequence": "CCGAGTAGGTTATGGGGCACTCAGGCAACGGTGA", "PBM binding z-score": 0.475}, {"sequence": "GCTTACGGGTCAAAGGTGATAGCATGAATAGAAT", "PBM binding z-score": 5.62}, {"sequence": "CCTACTGGGCCAAACAGGTCATTGATGCCGATAA", "PBM binding z-score": 1.56}, {"sequence": "ATATGTAGGTTATGGGGTCATTCAGTTTGCGCAT", "PBM binding z-score": 5.29}, {"sequence": "ATCGAAAGGTCGTGAGGTTAGTATACAGAAAGGC", "PBM binding z-score": 4.88}, {"sequence": "GCGACTGGGGCAAAGCAGGTTTCCATAAGGTTGG", "PBM binding z-score": -0.174}, {"sequence": "CCTACTAGGCCAAAAAGGTCATTGATGCCGATAA", "PBM binding z-score": 4.81}, {"sequence": "GCTGCTAGGTCAACTGTTGGTCAGCTAAAGCTCG", "PBM binding z-score": 5.23}, {"sequence": "AGAACGAGGGCACGTTGAGTTGATAGCAGAGTAG", "PBM binding z-score": 1.84}, {"sequence": "CGTCCAGGGTCAAAGGTCAGTGAAGAGATGACGG", "PBM binding z-score": 8.3}, {"sequence": "ATCACTAGGTAAAAGTTCAGTGAATCCCGAGGAT", "PBM binding z-score": 2.11}, {"sequence": "CCAGATAGGTGAGAAGGTAACTCAGCCTCGATTA", "PBM binding z-score": 0.647}, {"sequence": "ACTATTAGTTAACTTAGGGCAACCGATACGACGC", "PBM binding z-score": 0.89}, {"sequence": "AGTCAAAGTTAACTAGGTAACGTAAGATTCAGCT", "PBM binding z-score": 0.302}, {"sequence": "TCTTGTAGATCAAGCAGGTTAAGACAGCCTGAGT", "PBM binding z-score": -0.0241}, {"sequence": "GCTAGTTGGTAAGTAAAAGGTCACACACCGGTCG", "PBM binding z-score": 4.96}, {"sequence": "CGAACTAGGTCATTGACAGGACAGTGAGTAGTAA", "PBM binding z-score": 4.39}, {"sequence": "TCTTGTAGATCAATAGAGGTCAAGAAAGTGCGCT", "PBM binding z-score": 3.92}, {"sequence": "ACTAACAGGCCAAGTTTGGGTCACTCAAACAAAG", "PBM binding z-score": 2.88}, {"sequence": "TCTATTAGTTGAAGGGCAAACGACGAGTCCGTTT", "PBM binding z-score": 0.673}, {"sequence": "GCTAGGTGGTCAGTAAAAGGTCACACACCGGTCG", "PBM binding z-score": 6.23}, {"sequence": "ATCTCTAGGTAACAAGTACAGTGAAAGAGAGGAC", "PBM binding z-score": 0.905}, {"sequence": "ATCTCTAGGTAAAAGCTCAGTGAATCCCGAGGAT", "PBM binding z-score": -0.0468}, {"sequence": "TTACCAAGGTGCAGGTCGTTGATCCCTCTGTAGA", "PBM binding z-score": 0.0227}, {"sequence": "AGACTGAGGTTATACGTAGATCAGGGAAGAAAGT", "PBM binding z-score": 1.64}, {"sequence": "CAAACTAGGTCAGAGGTCAAAGTCGAGCCAACCA", "PBM binding z-score": 7.59}, {"sequence": "GCGCGGAGGACAAGGTCAGAGCTTTGTCCGTAGA", "PBM binding z-score": 3.09}, {"sequence": "TCTCGGAGGACACGAAAGGTCAGGGCTCGACATC", "PBM binding z-score": 4.98}, {"sequence": "TATGCAGGGTCAAAGGCCAGAGTACGAATGTCGA", "PBM binding z-score": 5.45}, {"sequence": "CCTAATGGGCCAAGGTCATTGATCAGTCAAAGCA", "PBM binding z-score": 3.94}, {"sequence": "AGAACGAGGGCACGCGGAGTTGATAGCAGAGTAG", "PBM binding z-score": 2.32}]}]}
